{"source": "PubChem BioAssay (NCATS)", "note": "Inconclusive results are not listed. Entries that show only a call come without a potency. The source made the active and inactive calls. Calls come from the whole dose curve. Bridge positions count the residues as written; N and C are the ends. Square brackets hold non-standard residues; d marks the D form. Peptide text beside a SMILES is read from it. Orn = NCCC[CH](N)C(=O)O; Mpa = O=C(O)CCS", "data": [{"test": "Primary qHTS for inhibitors of MERS-S pseudo-typed particle cell entry (AID 1479149); note: nearly all actives have a fitted effect of over 60% in size", "conditions": "MERS-S pseudotyped particle entry, luciferase; series mostly up to 57.1 µM", "values": [{"smiles": "N#Cc1cc(-c2n[nH]c(-c3ccncc3)n2)ccn1", "Potency": "inactive"}, {"smiles": "CC(C)OC(=O)CCC/C=C\\C[C@@H]1[C@@H](CC[C@@H](O)CCc2ccccc2)[C@H](O)C[C@@H]1O", "outcome": "inactive [at 11.4 µM]"}, {"smiles": "Cn1nnnc1SCC1=C(C(=O)O)N2C(=O)[C@H](NC(=O)C(O)c3ccccc3)C2SC1", "note": "(stereo not given in full)", "Potency": "inactive"}, {"smiles": "C[N+]1(C)C2CC[C@H]1CC(OC(=O)C(O)c1ccccc1)C2", "note": "(stereo not given in full)", "Potency": "inactive"}, {"smiles": "COC(=O)N[C@H](C(=O)N1CCC[C@H]1C(=O)Nc1ccc([C@@H]2CC[C@@H](c3ccc(NC(=O)[C@@H]4CCCN4C(=O)[C@@H](NC(=O)OC)C(C)C)cc3)N2c2ccc(C(C)(C)C)cc2)cc1)C(C)C", "Potency": "inactive"}, {"smiles": "C=CC[N@@+]12CC[C@]34c5ccccc5N5/C=C6\\C7N(/C=C(\\C53)[C@@H](C[C@@H]41)/C(=C/CO)C2)c1ccccc1[C@@]71CC[N@@+]2(CC=C)C/C(=C\\CO)[C@@H]6C[C@@H]12", "note": "(stereo not given in full)", "Potency": "inactive"}, {"smiles": "CNC(=O)c1c(I)c(C(=O)NCC(=O)Nc2c(I)c(C(=O)O)c(I)c(C(=O)NCCO)c2I)c(I)c(N(C)C(C)=O)c1I", "Potency": "inactive"}, {"smiles": "C=C1CCN([C@H](C)[C@](O)(Cn2cncn2)c2ccc(F)cc2F)CC1", "Potency": "inactive"}, {"smiles": "O=C(OC1C[C@@H]2CC3C[C@@H](C1)N2CC3=O)c1c[nH]c2ccccc12", "note": "(stereo not given in full)", "Potency": "inactive"}, {"smiles": "O=C(Cn1c(=O)sc2ccc(Cl)cc21)N1CCN(CCO)CC1", "Potency": "inactive"}, {"smiles": "CC(C)[C@H]1CC[C@H](C)C[C@H]1O", "Potency": "inactive"}, {"smiles": "CCCCCCCCCCCCCCCCOc1nc2ccc(C)cc2c(=O)o1", "Potency": "inactive"}, {"smiles": "CC(C)(CO)C(O)C(=O)NCCCC(=O)O", "note": "(stereo not given)", "Potency": "inactive"}, {"smiles": "CC1=C(C(=O)OCCN(Cc2ccccc2)c2ccccc2)C(c2cccc([N+](=O)[O-])c2)C(P2(=O)OCC(C)(C)CO2)=C(C)N1", "note": "(stereo not given)", "Potency": "inactive"}, {"smiles": "CN(C)CC(c1ccc(O)cc1)C1(O)CCCCC1", "note": "(stereo not given)", "Potency": "inactive"}, {"smiles": "[2H]C([2H])([2H])C(CCC[C@@H](C)[C@H]1CC[C@H]2/C(=C/C=C3\\C[C@@H](O)C[C@H](O)C3=C)CCC[C@]12C)C([2H])([2H])[2H]", "Potency": "inactive"}, {"smiles": "CCCCCCCCCCCCCCCC(=O)OC1CCCn2c1nc(C)c(CCN1CCC(c3noc4cc(F)ccc34)CC1)c2=O", "note": "(stereo not given)", "Potency": "inactive"}, {"smiles": "NS(=O)(=O)c1ccc(-n2nc(C(F)(F)F)cc2-c2ccc(F)cc2)cc1", "Potency": "inactive"}, {"smiles": "COc1ccc(CCNCC(O)COc2cccc(C)c2)cc1OC", "note": "(stereo not given)", "Potency": "inactive"}, {"smiles": "CC1(C)[C@@H]2CC[C@@]1(C)[C@H](OC(=O)CSC#N)C2", "Potency": "inactive"}, {"smiles": "CC(C)(CO)[C@@H](O)C(=O)NCCC(=O)NCCSSCCNC(=O)CCNC(=O)[C@H](O)C(C)(C)CO", "Potency": "inactive"}, {"smiles": "CC(C)(C)NC(=O)[C@H]1CC[C@H]2[C@@H]3CC=C4C=C(C(=O)O)CC[C@]4(C)[C@H]3CC[C@]12C", "Potency": "inactive"}, {"smiles": "FC(F)OC(Cl)C(F)(F)F", "note": "(stereo not given)", "Potency": "inactive"}, {"smiles": "NC[C@@H]1O[C@H](O[C@H]2[C@H](O)[C@H](O[C@H]3[C@@H](O)[C@H](N)C[C@H](N)[C@H]3O[C@H]3O[C@H](CN)[C@H](O)[C@H](O)[C@H]3N)O[C@@H]2CO)[C@@H](N)[C@@H](O)[C@@H]1O", "activity change, negative = inhibition": "3.6% [at 5.34 µM] (inactive)"}, {"smiles": "CCCC(=O)Nc1ncnc2c1ncn2C1O[C@@H]2COP(=O)(O)O[C@H]2[C@H]1OC(=O)CCC", "note": "(stereo not given in full)", "Potency": "inactive"}, {"smiles": "CCOc1ccc(CC2NC(=O)CCSSCC(C(=O)N3CCCC3C(=O)NC(CCCN)C(=O)NCC(N)=O)NC(=O)C(CC(N)=O)NC(=O)C(C(C)O)NC(=O)C(C(C)CC)NC2=O)cc1", "note": "(stereo not given) ([Mpa]Y(Et)ITNCP[Orn]G-NH2; disulfide 1-6; configuration not given here)", "Potency": "inactive"}, {"smiles": "C[C@H](NCCc1ccc(O)cc1)[C@H](O)c1ccc(O)cc1", "Potency": "inactive"}, {"smiles": "CN(C)CC(=O)O", "Potency": "inactive"}, {"smiles": "NCCCC(N)C(=O)O", "note": "(stereo not given)", "Potency": "inactive"}, {"smiles": "C[C@H]1O[C@]2(CS1)CN1CCC2CC1", "Potency": "inactive"}, {"smiles": "CC(C)C(=O)OCC(=O)[C@@]12OC(C3CCCCC3)O[C@@H]1C[C@H]1[C@@H]3CCC4=CC(=O)C=C[C@]4(C)[C@H]3[C@@H](O)C[C@@]12C", "note": "(stereo not given in full)", "Potency": "inactive"}, {"smiles": "C[N+](C)(C)CCOP(=O)([O-])OP(=O)(O)OC[C@H]1OC(n2ccc(N)nc2=O)[C@H](O)[C@@H]1O", "note": "(stereo not given in full)", "outcome": "inactive [at 0.573 µM]"}, {"smiles": "NC(=O)[C@@H]1CC[C@@H]2CN1C(=O)N2OS(=O)(=O)O", "Potency": "inactive"}, {"smiles": "NC(Cc1cc(I)c(Oc2cc(I)c(O)c(I)c2)c(I)c1)C(=O)O", "note": "(stereo not given)", "Potency": "inactive"}, {"smiles": "CC1(C)S[C@@H]2[C@@H](N3C(=O)[C@@H](c4ccccc4)NC3(C)C)C(=O)N2[C@H]1C(=O)O", "Potency": "inactive"}, {"smiles": "O=C(O)C1CCc2cc(C3CCCCC3)c(Cl)cc21", "note": "(stereo not given)", "Potency": "inactive"}, {"smiles": "O=C(O)CCSC[C@H]1O[C@@H]2O[C@H]3[C@H](O)[C@@H](O)[C@@H](O[C@H]4[C@H](O)[C@@H](O)[C@@H](O[C@H]5[C@H](O)[C@@H](O)[C@@H](O[C@H]6[C@H](O)[C@@H](O)[C@@H](O[C@H]7[C@H](O)[C@@H](O)[C@@H](O[C@H]8[C@H](O)[C@@H](O)[C@@H](O[C@H]9[C@H](O)[C@@H](O)[C@@H](O[C@H]1[C@H](O)[C@H]2O)O[C@@H]9CSCCC(=O)O)O[C@@H]8CSCCC(=O)O)O[C@@H]7CSCCC(=O)O)O[C@@H]6CSCCC(=O)O)O[C@@H]5CSCCC(=O)O)O[C@@H]4CSCCC(=O)O)O[C@@H]3CSCCC(=O)O", "Potency": "inactive"}, {"smiles": "O=S(=O)(O)CCCS(=O)(=O)O", "Potency": "inactive"}, {"smiles": "CC(=O)O[C@]1(C(C)=O)CC[C@H]2[C@@H]3C[C@H](C)C4=CC(=O)C=C[C@]4(C)[C@@]3(F)[C@@H](O)C[C@@]21C", "Potency": "inactive"}, {"smiles": "CN(CCCCCCCCCCN(C)C(=O)Oc1cccc([N+](C)(C)C)c1)C(=O)Oc1cccc([N+](C)(C)C)c1", "Potency": "inactive"}]}]}
